# Experimental data as given in PubChem BioAssay (Tox21).
# Several values for one entry are separate records, joined by “and”; a condition that tells them apart may be missing. Equal entries are not always repeated. Values without a mark were called inactive. Records with an inconclusive call do not appear. A call without a number means that no potency is given here. Activity calls are given as the source filed them. Unless noted, the call rests on the fitted dose curve; in most records, active means well fitted curve in the direction sought with a large enough effect in the repeat runs; inconclusive means weak or mixed curves; inactive means no such curve, though single readings can be large; an effect the other way counts as inactive or inconclusive.
# Assays:
# [1] = qHTS assay to identify small molecule agonists of the estrogen receptor alpha (ER-alpha) signaling pathway in the presence of an antagonist - cell viability counter screen (AID 1259386);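 further: cells exposed to compounds for 22 h at 37 °C before the viability read; nearly all actives have a fitted effect of over 30% in size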; further: potency means the concentration at half of the fitted maximal effect; on activity change, negative = cytotoxicity: series mostly up to about 92 µM
# Procedure, shortened: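 Cell viability in VM7Luc4E2 cells (endogenous full-length ER-alpha) measured by CellTiter-Fluor fluorescence in the same wells as the luciferase screen. Cells pre-cultured 5 days in charcoal-stripped serum, then treated 22 h with compounds at 15 concentrations plus 10.0nM ICI-182,780.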
# [2] = target: Progesterone receptor (Homo sapiens) (UniProt P06401); experiment: qHTS assay to identify small molecule agonists of the progesterone receptor (PR) signaling pathway (AID 1346784; calls by dose curve; further: nearly all actives have a fitted effect of over 30% in size)
# Procedure, shortened: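 Agonist qHTS: compounds pinned onto 3,000 PR-UAS-bla HEK 293T cells per well in charcoal-stripped serum medium, 16hr at 37C, then beta-lactamase activity measured by LiveBLAzer FRET fluorescence after 2 hours at room temperature.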
# [3] = target: Progesterone receptor (Homo sapiens) (UniProt P06401); experiment: qHTS assay to identify small molecule antagonists of the progesterone receptor (PR) signaling pathway (AID 1346795; active means well fitted inhibition curve with a large enough effect in the signal ratio in the repeat runs, not every such curve was filed as active; the % refers to the signal ratio; further: potency means the concentration at half of the fitted maximal effect)
# Procedure, shortened: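 Antagonist mode with agonist R5020 at 1 nM final and 16 hr incubation at 37C. Reporter was beta-lactamase driven by UAS in HEK293T (PR-UAS-bla), 2% charcoal-stripped serum; signal from LiveBLAzer FRET substrate, 2 hr at room temperature.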
# [4] = qHTS assay to identify small molecule antagonists of the progesterone receptor (PR) signaling pathway - cell viability counter screen (AID 1346798); further: nearly all actives have a fitted effect of over 50% in size; further: potency means the concentration at half of the fitted maximal effect; on activity change, negative = cytotoxicity: series mostly up to about 92 µM
# Procedure, shortened: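 Cytotoxicity read as CellTiter-Glo luminescence (30 min, room temperature) in the same wells as the beta-lactamase readout. HEK293T PR-UAS-bla cells in charcoal-stripped 2% FBS received compound and R5020, then 16 h at 37C, 5% CO2.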
# [5] = qHTS assay to identify small molecule agonists of the progesterone receptor (PR) signaling pathway - cell viability counter screen (AID 1346799; calls by dose curve; further: nearly all actives have a fitted effect of over 45% in size; further: potency means the concentration at half of the fitted maximal effect)
# Procedure, shortened: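 Cytotoxicity measured by CellTiter-Glo luminescence (30 min, RT) in the same wells as the PR beta-lactamase agonist read. Those HEK293T cells had 16 h compound treatment at 37 C in 2% charcoal-stripped FBS medium.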
# [6] = qHTS assay to identify small molecule agonists of the TGF-beta/Smad signaling pathway - cell viability counter screen (AID 1346829); further: top concentration of the series differs between compounds; nearly all actives have a fitted effect of over 45% in size
# Procedure, shortened: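 After overnight seating at 37 C and 5% CO2, reporter cells got compounds for 5 hr and FRET substrate for 2 hr; cell viability then came from CellTiter-Glo luminescence.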
# [7] = qHTS assay to identify small molecule agonists of the TGF-beta/Smad signaling pathway (AID 1346859; active means well fitted activation curve with a large enough effect in the signal ratio in the repeat runs, not every such curve was filed as active; the % refers to the signal ratio; further: series mostly up to about 77 µM)
# Procedure, shortened: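 Fluorescence (ex 405 nm; em 460 and 530 nm) was read 2 h after LiveBLAzer FRET substrate at RT. The preceding compound treatment of overnight-plated SBE-bla HEK293T cells lasted 5 h at 37 C.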
# [8] = target: Thyrotropin-releasing hormone receptor (Homo sapiens) (UniProt P34981); experiment: qHTS assay to identify small molecule antagonists of the thyrotropin-releasing hormone receptor (TRHR) signaling pathway (AID 1346877; active means well fitted inhibition curve with a large enough effect in the repeat runs, not every such curve was filed as active; further: potency means the concentration at half of the fitted maximal effect; on activity, negative = inhibition: series mostly up to about 51 µM)
# Procedure, shortened: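 TRHR-expressing HEK293 cells loaded with calcium dye for 2 h at 37 C; compounds pre-incubated 5 min at room temperature before TRH challenge at 1 nM final. Intracellular calcium fluorescence read kinetically for 3 min; 15 concentrations in triplicate.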
# [9] = target: Thyrotropin-releasing hormone receptor (Homo sapiens) (UniProt P34981); experiment: qHTS assay to identify small molecule agonists of the thyrotropin-releasing hormone receptor (TRHR) signaling pathway (AID 1346891; calls by dose curve; further: series mostly up to about 58 µM)
# Procedure, shortened: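 Agonist-mode intracellular calcium readout: kinetic fluorescence over 3 min at 1 s intervals after compound addition to TRHR-HEK293 cells (18 h seeded, 2 h dye-loaded at 37 C). Fifteen concentrations, triplicates.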
# [10] = Human pregnane X receptor (PXR) small molecule agonists, qHTS cell viability counter screen (AID 1346977); further: nearly all actives have a fitted effect of over 50% in size; further: potency means the concentration at half of the fitted maximal effect
# Procedure, shortened: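 Same-well viability read: CellTiter-Fluor added after 23 hr compound exposure, fluorescence measured 1 hr later. Cells were PXR-Luc HepG2 seeded at 2,000/well in 5% charcoal-stripped FBS medium, rested 5 hr before dosing at 37 C.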
# [11] = Caspase-3/7 induction in HepG2 cells by small molecules, qHTS assay (AID 1346978); further: nearly all actives have a fitted effect of over 15% in size; further: potency means the concentration at half of the fitted maximal effect
# Procedure, shortened: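 Wild-type HepG2 cells, 2,000/well, settled 5 hr at 37 C and 5% CO2, then compound-treated for 17 hr; caspase-3/7 activity read by luminescent Caspase-Glo 3/7 after 30 min at room temperature.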
# [12] = Caspase-3/7 induction in CHO-K1 cells by small molecules, qHTS cell viability counter screen (AID 1346979); further: nearly all actives have a fitted effect of over 35% in size; further: potency means the concentration at half of the fitted maximal effect
# Procedure, shortened: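 Cytotoxicity counter screen: CellTiter-Fluor added to compound-treated wild-type CHO-K1 cells at 16 h (37C, 5% CO2), fluorescence measured 1 h later; same wells as caspase-3/7 measurement.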
# [13] = Caspase-3/7 induction in CHO-K1 cells by small molecules, qHTS assay (AID 1346980); further: nearly all actives have a fitted effect of over 15% in size
# Procedure, shortened: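 Wild-type CHO-K1 cells exposed to compounds for 17hr at 37 C, 5% CO2. Caspase-3/7 activity then measured by Caspase-Glo 3/7 luminescence after 30min at room temperature.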
# [14] = Caspase-3/7 induction in HepG2 cells by small molecules, qHTS cell viability counter screen (AID 1346981); further: nearly all actives have a fitted effect of over 30% in size; further: potency means the concentration at half of the fitted maximal effect; on activity change, negative = cytotoxicity: series mostly up to about 92 µM
# Procedure, shortened: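 Wild-type HepG2 cells, 2,000/well, settled 5 hr at 37 C, 5% CO2 before compound addition. Viability read by CellTiter-Fluor fluorescence, reagent added after 16 hr compound exposure, then 1 hr at 37C, in the same wells as the caspase read.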
# [15] = target: Nuclear receptor subfamily 1 group I member 2 (Homo sapiens) (UniProt O75469); experiment: Human pregnane X receptor (PXR) small molecule agonists, qHTS assay (AID 1346982); further: nearly all actives have a fitted effect of over 35% in size; further: potency means the concentration at half of the fitted maximal effect
# Procedure, shortened: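 PXR-Luc HepG2 reporter cells (CYP3A4-driven luciferase) in 5% charcoal-stripped FBS medium, plated 5 h before compound addition, then treated 24 h at 37C. Luciferase read by ONE-Glo luminescence after 30 min at room temperature.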
# [16] = target: Acetylcholinesterase (Homo sapiens) (UniProt P22303); experiment: Acetylcholinesterase (AChE) small molecule antagonists: colormetric cell-based qHTS assay (AID 1347395; calls by dose curve; further: nearly all actives have a fitted effect of over 30% in size; further: potency means the concentration at half of the fitted maximal effect)
# Procedure, shortened: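 Colorimetric readout: DTNB quantifies thiocholine from acetylthiocholine hydrolysed by endogenous AChE of SH-SY5Y cells (2,000/well, plated overnight). Compound pretreatment 30 min, substrate incubation 90 min, both 37 C.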
# [17] = qHTS assay to identify small molecule antagonists of the TGF-beta/Smad signaling pathway - cell viability counter screen (AID 1346824); further: nearly all actives have a fitted effect of over 50% in size
# Procedure, shortened: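 SBE-bla HEK 293T cells, incubated overnight, then compound plus 0.25 ng/mL TGF-beta1 (stock added) for 5 hr at 37 C. Viability was read in the same wells by CellTiter-Glo luminescence after 30 min at room temperature.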
# [18] = target: Nuclear receptor subfamily 1 group I member 2 (Homo sapiens) (UniProt O75469); experiment: CYP3A4 induction through human pregnane X receptor (PXR) by small molecules, qHTS assay (AID 1346984); further: potency means the concentration at half of the fitted maximal effect; nearly all actives have a fitted effect of over 40% in size
# Procedure, shortened: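 DPX-2 HepG2 cells carrying a PXR response element and CYP3A4-promoter luciferase construct, treated with compounds 24 hr at 37C. Then P450-Glo CYP3A4 Luciferin-IPA substrate (3uM final) for 3 hr at 37C, One-Glo added, luminescence read.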
# [19] = target: Nuclear receptor subfamily 1 group I member 2 (Homo sapiens) (UniProt O75469); experiment: Human pregnane X receptor (PXR) activation by small molecules, qHTS assay (AID 1346985); further: potency means the concentration at half of the fitted maximal effect; nearly all actives have a fitted effect of over 40% in size
# Procedure, shortened: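 DPX-2 cells (HepG2 co-transfected with a PXR response element and a CYP3A4-promoter luciferase construct) were seeded at 2,000 per well, rested 5 hr at 37C, then exposed to DMSO-dissolved compounds for 24 hr. Activation was read as luciferase luminescence.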
# Sequence of Acetylcholinesterase (Homo sapiens) (P22303 whole entry, looked up): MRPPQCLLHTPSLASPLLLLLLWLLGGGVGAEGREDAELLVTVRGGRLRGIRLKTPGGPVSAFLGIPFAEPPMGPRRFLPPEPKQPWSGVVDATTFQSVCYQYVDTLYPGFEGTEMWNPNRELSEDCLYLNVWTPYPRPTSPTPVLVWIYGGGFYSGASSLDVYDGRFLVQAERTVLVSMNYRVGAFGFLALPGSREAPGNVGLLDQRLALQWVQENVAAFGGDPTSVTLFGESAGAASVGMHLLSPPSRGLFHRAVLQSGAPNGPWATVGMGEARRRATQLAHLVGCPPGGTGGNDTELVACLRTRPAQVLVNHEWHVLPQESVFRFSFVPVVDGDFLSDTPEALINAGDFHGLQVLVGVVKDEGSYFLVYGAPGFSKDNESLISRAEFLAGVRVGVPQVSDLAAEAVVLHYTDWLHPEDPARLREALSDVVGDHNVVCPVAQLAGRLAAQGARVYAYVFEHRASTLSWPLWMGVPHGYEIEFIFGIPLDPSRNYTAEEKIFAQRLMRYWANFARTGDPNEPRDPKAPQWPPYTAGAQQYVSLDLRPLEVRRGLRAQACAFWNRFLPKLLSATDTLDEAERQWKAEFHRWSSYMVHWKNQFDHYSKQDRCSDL
# Sequence of Thyrotropin-releasing hormone receptor (Homo sapiens) (P34981 whole entry, looked up): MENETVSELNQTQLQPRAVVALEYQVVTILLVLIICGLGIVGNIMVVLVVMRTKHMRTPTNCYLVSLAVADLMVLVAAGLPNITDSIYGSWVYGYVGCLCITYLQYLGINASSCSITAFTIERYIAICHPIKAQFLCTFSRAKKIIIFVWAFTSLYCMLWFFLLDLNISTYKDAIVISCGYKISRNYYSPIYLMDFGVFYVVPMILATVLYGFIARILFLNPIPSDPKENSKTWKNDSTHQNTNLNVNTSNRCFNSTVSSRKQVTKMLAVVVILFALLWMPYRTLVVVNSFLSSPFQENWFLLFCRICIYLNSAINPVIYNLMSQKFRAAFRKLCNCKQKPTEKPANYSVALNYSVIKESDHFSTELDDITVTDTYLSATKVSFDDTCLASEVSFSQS
# Sequence of Nuclear receptor subfamily 1 group I member 2 (Homo sapiens) (O75469 whole entry, looked up): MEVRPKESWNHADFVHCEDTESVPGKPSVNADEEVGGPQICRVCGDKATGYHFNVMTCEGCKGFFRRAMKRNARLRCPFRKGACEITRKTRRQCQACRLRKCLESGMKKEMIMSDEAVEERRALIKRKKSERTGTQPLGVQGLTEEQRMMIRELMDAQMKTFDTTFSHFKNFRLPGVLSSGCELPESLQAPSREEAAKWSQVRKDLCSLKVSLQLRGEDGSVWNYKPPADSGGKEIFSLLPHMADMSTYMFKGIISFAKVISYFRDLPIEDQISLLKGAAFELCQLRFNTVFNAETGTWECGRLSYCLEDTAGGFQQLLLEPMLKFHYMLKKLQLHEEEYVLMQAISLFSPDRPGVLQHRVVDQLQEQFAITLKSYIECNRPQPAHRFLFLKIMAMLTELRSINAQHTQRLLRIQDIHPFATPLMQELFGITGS
# Sequence of Progesterone receptor (Homo sapiens) (P06401 whole entry, looked up): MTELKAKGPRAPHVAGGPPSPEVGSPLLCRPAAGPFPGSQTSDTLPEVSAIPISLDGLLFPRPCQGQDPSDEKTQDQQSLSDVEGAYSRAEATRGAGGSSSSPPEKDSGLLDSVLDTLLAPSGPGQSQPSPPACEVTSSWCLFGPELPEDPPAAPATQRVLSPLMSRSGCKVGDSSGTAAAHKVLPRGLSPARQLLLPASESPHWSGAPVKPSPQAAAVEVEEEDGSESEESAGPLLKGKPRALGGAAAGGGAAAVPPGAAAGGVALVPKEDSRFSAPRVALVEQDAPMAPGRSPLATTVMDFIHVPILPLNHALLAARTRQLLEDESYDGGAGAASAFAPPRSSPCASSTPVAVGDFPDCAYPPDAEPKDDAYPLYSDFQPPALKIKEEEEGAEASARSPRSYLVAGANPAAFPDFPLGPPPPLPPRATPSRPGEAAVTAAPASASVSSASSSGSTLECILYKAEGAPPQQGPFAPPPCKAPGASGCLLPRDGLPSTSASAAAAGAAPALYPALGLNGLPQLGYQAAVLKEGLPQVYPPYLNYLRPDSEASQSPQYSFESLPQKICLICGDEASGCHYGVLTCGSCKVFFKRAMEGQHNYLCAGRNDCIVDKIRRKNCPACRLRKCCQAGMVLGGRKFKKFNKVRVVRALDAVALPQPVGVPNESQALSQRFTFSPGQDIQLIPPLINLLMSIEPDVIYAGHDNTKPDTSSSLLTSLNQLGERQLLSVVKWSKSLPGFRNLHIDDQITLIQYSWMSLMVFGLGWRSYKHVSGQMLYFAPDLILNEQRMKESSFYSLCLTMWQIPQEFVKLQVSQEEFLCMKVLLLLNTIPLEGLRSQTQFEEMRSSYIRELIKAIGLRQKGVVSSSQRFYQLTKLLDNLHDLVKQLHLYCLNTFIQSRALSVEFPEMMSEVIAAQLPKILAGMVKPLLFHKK
structure (smiles),measurement,setting,value
COCC(=O)N(c1c(C)cccc1C)[C@H](C)C(=O)OC,Potency,[1],inactive
same,Potency,[2],inactive
same,Potency,[3],inactive
same,Potency,[4],inactive
same,Potency,[5],inactive
same,Potency,[6],inactive
same,outcome,[7],inactive
same,Potency,[8],inactive
same,Potency,[9],inactive
same,Potency,[10],inactive
same,Potency,[11],inactive
same,Potency,[12],inactive
same,Potency,[13],inactive
same,Potency,[14],inactive
same,Potency,[15],inactive
same,Potency,[16],inactive
Cc1cc(SCc2sc(-c3ccc(C(F)(F)F)c(F)c3)nc2C)ccc1OCC(=O)O,Potency,[1],inactive
same,Potency,[2],inactive
same,Potency,[3],17.2 µM (active)
same,Potency,[4],19.3 µM (active)
same,Potency,[5],8.63 µM (active)
same,Potency,[17],inactive
same,Potency,[6],inactive
same,Potency,[8],inactive
same,Potency,[9],inactive
same,Potency,[11],inactive
same,Potency,[15],24.3 µM (active)
same,Potency,[16],inactive
Brc1c(Br)c(Br)c(Oc2c(Br)c(Br)c(Br)c(Br)c2Br)c(Br)c1Br,"activity change, negative = cytotoxicity",[1],-0.0832% [at 19 µM]
same,activation,[2],-1.27% [at 19 µM]
same,"activity change, negative = inhibition",[3],0.347% [at 18.9 µM]
same,"activity change, negative = cytotoxicity",[4],-6.81% [at 18.9 µM]
same,"activity change, negative = cytotoxicity",[5],-0.672% [at 19 µM]
same,"viability change, negative = cytotoxic",[17],12.3% [at 15.8 µM]
same,activation,[7],4.57% [at 15.8 µM]
same,"activity, negative = inhibition",[8],2.65% [at 10.5 µM]
same,activation,[9],-0.444% [at 11.8 µM]
same,"activity change, negative = cytotoxicity",[10],1.58% [at 19 µM]
same,caspase activation,[11],-0.566% [at 19 µM]
same,"activity change, negative = cytotoxicity",[12],-1.81% [at 19 µM]
same,caspase-3/7 activation,[13],3.41% [at 19 µM]
same,"activity change, negative = cytotoxicity",[14],0.358% [at 19 µM]
same,activation,[15],-0.0764% [at 19 µM]
same,"activity, negative = inhibition",[16],0.803% [at 23.6 µM]
BrC(Br)C(Br)(Br)Br,Potency,[1],inactive
same,Potency,[2],inactive
same,Potency,[3],inactive
same,Potency,[4],inactive
same,Potency,[5],inactive
same,Potency,[6],inactive
same,outcome,[7],inactive
same,Potency,[8],34 µM (active)
same,Potency,[9],inactive
same,Potency,[10],inactive
same,Potency,[11],inactive
same,Potency,[12],48.9 µM (active)
same,Potency,[13],inactive
same,Potency,[14],inactive
same,Potency,[15],inactive
same,Potency,[16],inactive
Cc1cc(N=Nc2ccccc2C)ccc1N,Potency,[1],27.3 µM (active)
same,Potency,[2],inactive
same,Potency,[3],12.2 µM (active)
same,Potency,[4],inactive
same,Potency,[17],inactive
same,Potency,[6],inactive
same,outcome,[7],inactive
same,Potency,[8],inactive
same,Potency,[9],inactive
same,Potency,[10],4.47 µM (active) and 6.86 µM (active)
same,Potency,[11],1.37 µM (active) and 969 nM (active)
same,Potency,[12],30.6 µM (active) and 61.1 µM (active)
same,Potency,[13],inactive
same,Potency,[14],3.86 µM (active) and 686 nM (active)
same,Potency,[15],24.3 µM (active) and 30.6 µM (active)
same,Potency,[16],inactive
Cc1cc(Cl)ccc1O[C@H](C)C(=O)O,Potency,[1],inactive
same,Potency,[2],inactive
same,Potency,[3],inactive
same,Potency,[4],inactive
same,Potency,[17],inactive
same,Potency,[6],inactive
same,Potency,[10],inactive
same,Potency,[11],inactive
same,Potency,[13],inactive
same,Potency,[14],inactive
same,Potency,[15],inactive
same,Potency,[16],inactive
CCOC(=O)C1(c2ccccc2)CCN(CCC(C#N)(c2ccccc2)c2ccccc2)CC1,Potency,[1],inactive
same,Potency,[2],inactive
same,Potency,[4],inactive
same,Potency,[5],inactive
same,Potency,[17],inactive
same,Potency,[6],inactive
same,outcome,[7],inactive
same,Potency,[8],inactive
same,Potency,[9],inactive
same,Potency,[10],inactive
same,Potency,[11],inactive
same,Potency,[13],inactive
same,Potency,[14],inactive
same,Potency,[15],3.35 µM (active)
same,Potency,[18],1.41 µM (active)
same,Potency,[19],1.12 µM (active)
same,Potency,[16],inactive
c1ccc2c(c1)OCC(C1=NCCN1)O2 (configuration not stated),Potency,[1],inactive
same,Potency,[2],inactive
same,Potency,[4],inactive
same,Potency,[5],inactive
same,Potency,[6],inactive
same,outcome,[7],inactive
same,Potency,[8],inactive
same,Potency,[9],inactive
same,Potency,[10],26.6 µM (active)
same,Potency,[11],inactive
same,Potency,[12],23.7 µM (active)
same,Potency,[13],inactive
same,Potency,[15],11.9 µM (active)
same,Potency,[16],inactive
CCOP(=S)(OCC)SCS(=O)(=O)C(C)(C)C,Potency,[1],inactive
same,Potency,[2],inactive
same,Potency,[3],68.6 µM (active)
same,Potency,[17],inactive
same,Potency,[6],inactive
same,outcome,[7],inactive
same,Potency,[8],inactive
same,Potency,[9],inactive
same,Potency,[11],inactive
same,Potency,[12],inactive
same,Potency,[13],inactive
same,Potency,[14],inactive
same,Potency,[15],9.69 µM (active)
same,Potency,[16],63.3 µM (active)
c1ccc(OCC2CO2)cc1 (configuration not stated),Potency,[1],inactive
same,Potency,[2],inactive
same,Potency,[4],inactive
same,Potency,[5],inactive
same,Potency,[17],inactive
same,Potency,[6],inactive
same,outcome,[7],inactive
same,Potency,[10],inactive
same,Potency,[11],inactive
same,Potency,[12],inactive
same,Potency,[14],inactive
N#CNC#N,Potency,[1],inactive
same,Potency,[2],inactive
same,Potency,[4],inactive
same,Potency,[5],inactive
same,Potency,[17],inactive
same,Potency,[6],inactive
same,outcome,[7],inactive
same,Potency,[8],inactive
same,Potency,[9],inactive
same,Potency,[10],inactive
same,Potency,[11],inactive
same,Potency,[12],inactive
same,Potency,[14],inactive
same,Potency,[15],inactive
same,Potency,[16],inactive
Oc1ccc2ccc3cccc4ccc1c2c34,Potency,[1],inactive
same,Potency,[2],inactive
same,Potency,[4],inactive
same,Potency,[5],inactive
same,Potency,[17],inactive
same,Potency,[8],inactive
same,Potency,[9],inactive
same,Potency,[11],inactive
same,Potency,[12],inactive
same,Potency,[13],inactive
same,Potency,[14],inactive
same,Potency,[15],27.3 µM (active)
same,Potency,[16],inactive
